Source: the supplement of paper PMC10849652
The full data set covers some 7,900 targets. This sample favours those with a hit. About 0.6% of all pairs of compound and target were hits. Unmarked numbers belong to inactive results.

Assays:
Test in all cases: log2 fold change, soluble protein after heating vs DMSO (PISA); higher = thermal stabilisation; K562 cells, 10 uM, 30 min; active = over 0.2 and 3.5 SD of the protein, either way, in both replicates (recomputed)
[1] = compound: CN1CCN(CCOc2cc(OC3CCOCC3)c3c(Nc4c(Cl)ccc5c4OCO5)ncnc3c2)CC1 [saracatinib]
Summary of the method: (§1)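 K562 cells at 2×10^6 cells/mL were treated with 10 μM compound for 30 min. Aliquots were heated for 3 min across 48°C-58°C, pooled, and extracted in PBS with 0.5% NP-40 at 4°C; soluble protein was the supernatant after 21,000xg for 90 min. Soluble protein was quantified by TMTpro 16plex LC-MS/MS with channel sums equalised, and reported as log2 fold change in thermal stability against DMSO controls, with values from duplicates.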

[2] = compound: CN1CCN(c2nc(C3=C(c4c[nH]c5ccccc45)C(=O)NC3=O)c3ccccc3n2)CC1 [sotrastaurin]
Summary of the method: as §1

[3] = compound: CN1CC[C@H](c2c(O)cc(O)c3c(=O)cc(-c4ccccc4Cl)oc23)[C@H](O)C1 [alvocidib]
Summary of the method: as §1

[4] = compound: CN1CCc2c(c3ccccc3n2Cc2ccc(C(=O)NO)cc2)C1 [Tubastatin A]
Summary of the method: as §1

[5] = compound: CNC(=O)C1=CC=CC=C1NC2=NC(=NC=C2Cl)NC3=C(C=C(C=C3)N4CCOCC4)OC
Summary of the method: as §1

[6] = compound: CNC(=O)c1ccc(Nc2ncc(C(F)(F)F)c(NCc3nccnc3N(C)S(C)(=O)=O)n2)cc1 [defactinib]
Summary of the method: as §1

[7] = compound: CNCc1ccc(-c2[nH]c3cc(F)cc4c3c2CCNC4=O)cc1 [rucaparib]
Summary of the method: as §1

[8] = compound: CNc1nc(-c2ccc3c(N)n[nH]c3c2)cc(N2C[C@@H](C(=O)NC3CCCCC3)CC[C@H]2C)n1
Summary of the method: as §1

[9] = compound: COC(=O)N[C@@H](C)CNc1nccc(-c2cn(C(C)C)nc2-c2cc(Cl)cc(NS(C)(=O)=O)c2F)n1 [encorafenib]
Summary of the method: as §1

[10] = compound: COC(=O)[C@H](CCSC)NC(=O)C1=C(C=C(C=C1)NC[C@H](CS)N)C2=CC=CC=C2
Summary of the method: as §1

[11] = compound: COC1=CC=C(C=C1)CN2C=CC3=C2C=C(C=C3)C(=O)NO
Summary of the method: as §1

[12] = compound: CON(C)C(=O)N1N=C(c2cc(F)ccc2F)S[C@@]1(CCCN)c1ccccc1 [filanesib]
Summary of the method: as §1

[13] = compound: CO[C@H]1C[C@@H]2CC[C@@H](C)[C@@](O)(O2)C(=O)C(=O)N2CCCC[C@H]2C(=O)O[C@H]([C@H](C)C[C@@H]2CC[C@H](n3cnnn3)[C@H](OC)C2)CC(=O)[C@H](C)/C=C(\C)[C@@H](O)[C@@H](OC)C(=O)[C@H](C)C[C@H](C)/C=C/C=C/C=C/1C [zotarolimus]
Summary of the method: as §1

[14] = compound: COc1cc(C(=O)O)ccc1NC(=O)[C@@H]1N[C@@H](CC(C)(C)C)[C@](C#N)(c2ccc(Cl)cc2F)[C@H]1c1cccc(Cl)c1F [idasanutlin]
Summary of the method: as §1

[15] = compound: COc1cc(Nc2ncc3c(n2)-c2ccc(Cl)cc2C(c2c(F)cccc2OC)=NC3)ccc1C(=O)O [alisertib]
Summary of the method: as §1

[16] = compound: COc1cc2nc(-c3cc(F)ccc3O)nc(N[C@@H]3CNC[C@H]3C(C)(C)O)c2cc1OC
Summary of the method: as §1

[17] = compound: COc1cc2ncnc(Nc3ccc(F)c(Cl)c3)c2cc1OCCCN1CCOCC1 [gefitinib]
Summary of the method: as §1

[18] = compound: COc1cccc2cc(-c3nc([C@H]4CC[C@H](C(=O)O)CC4)n4ncnc(N)c34)[nH]c12
Summary of the method: as §1

[19] = compound: CS(=O)(=O)CCNCc1ccc(-c2ccc3ncnc(Nc4ccc(OCc5cccc(F)c5)c(Cl)c4)c3c2)o1 [lapatinib]
Summary of the method: as §1

[20] = compound: CS(=O)(=O)N1CCN(Cc2cc3nc(-c4cccc5[nH]ncc45)nc(N4CCOCC4)c3s2)CC1 [pictilisib]
Summary of the method: as §1

UniProt Q8WV93, sequence (Q8WV93 whole entry, looked up): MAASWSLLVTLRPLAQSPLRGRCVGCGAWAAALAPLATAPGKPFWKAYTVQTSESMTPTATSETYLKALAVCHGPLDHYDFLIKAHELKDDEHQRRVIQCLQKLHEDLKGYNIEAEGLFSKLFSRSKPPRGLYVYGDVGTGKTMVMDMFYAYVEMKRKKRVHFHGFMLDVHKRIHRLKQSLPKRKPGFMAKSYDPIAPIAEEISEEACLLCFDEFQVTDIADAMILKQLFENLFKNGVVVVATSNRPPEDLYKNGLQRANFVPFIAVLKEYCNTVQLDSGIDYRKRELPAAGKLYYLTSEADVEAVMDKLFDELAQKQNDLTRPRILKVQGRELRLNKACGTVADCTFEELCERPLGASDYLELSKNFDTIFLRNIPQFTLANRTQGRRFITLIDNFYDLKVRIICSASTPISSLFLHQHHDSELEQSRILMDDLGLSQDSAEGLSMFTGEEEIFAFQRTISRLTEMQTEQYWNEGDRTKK
UniProt O15440, sequence (O15440 whole entry, looked up): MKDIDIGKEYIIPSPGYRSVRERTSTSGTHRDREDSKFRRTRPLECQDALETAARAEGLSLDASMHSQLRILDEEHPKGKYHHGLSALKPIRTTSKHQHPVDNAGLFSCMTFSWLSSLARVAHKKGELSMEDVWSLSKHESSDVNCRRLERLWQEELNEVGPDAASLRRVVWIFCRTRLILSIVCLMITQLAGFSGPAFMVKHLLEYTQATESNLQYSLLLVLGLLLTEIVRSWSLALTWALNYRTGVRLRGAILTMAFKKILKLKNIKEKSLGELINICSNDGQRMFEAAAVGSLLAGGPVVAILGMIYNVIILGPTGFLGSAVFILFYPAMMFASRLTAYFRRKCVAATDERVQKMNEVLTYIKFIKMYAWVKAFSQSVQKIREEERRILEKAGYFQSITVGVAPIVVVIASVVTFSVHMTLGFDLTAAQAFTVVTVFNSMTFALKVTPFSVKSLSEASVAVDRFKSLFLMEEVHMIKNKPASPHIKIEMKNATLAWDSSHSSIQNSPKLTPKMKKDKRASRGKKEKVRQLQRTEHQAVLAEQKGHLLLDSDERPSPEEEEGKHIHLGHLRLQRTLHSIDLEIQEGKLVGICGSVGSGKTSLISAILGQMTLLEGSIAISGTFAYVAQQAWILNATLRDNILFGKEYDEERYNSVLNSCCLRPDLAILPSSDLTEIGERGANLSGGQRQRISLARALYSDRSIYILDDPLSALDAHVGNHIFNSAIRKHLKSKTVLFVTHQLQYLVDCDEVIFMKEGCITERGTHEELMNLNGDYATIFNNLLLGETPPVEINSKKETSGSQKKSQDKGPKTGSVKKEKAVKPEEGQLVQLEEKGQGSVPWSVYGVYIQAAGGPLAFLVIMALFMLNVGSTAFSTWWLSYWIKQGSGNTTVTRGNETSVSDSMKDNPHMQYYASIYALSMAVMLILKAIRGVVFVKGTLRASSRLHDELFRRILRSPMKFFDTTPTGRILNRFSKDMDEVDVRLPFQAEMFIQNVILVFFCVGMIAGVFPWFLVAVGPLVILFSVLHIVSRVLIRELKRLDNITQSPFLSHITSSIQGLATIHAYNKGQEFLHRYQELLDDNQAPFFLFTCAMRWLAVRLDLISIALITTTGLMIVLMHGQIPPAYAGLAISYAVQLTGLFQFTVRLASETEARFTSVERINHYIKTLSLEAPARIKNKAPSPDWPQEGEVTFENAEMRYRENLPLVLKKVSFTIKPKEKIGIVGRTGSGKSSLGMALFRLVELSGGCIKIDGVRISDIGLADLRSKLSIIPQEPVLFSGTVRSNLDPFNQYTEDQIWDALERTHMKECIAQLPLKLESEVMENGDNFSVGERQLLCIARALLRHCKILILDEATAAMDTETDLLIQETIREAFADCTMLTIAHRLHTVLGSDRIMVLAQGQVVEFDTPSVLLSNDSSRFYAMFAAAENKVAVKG
UniProt Q8N6T3, sequence (Q8N6T3 whole entry, looked up): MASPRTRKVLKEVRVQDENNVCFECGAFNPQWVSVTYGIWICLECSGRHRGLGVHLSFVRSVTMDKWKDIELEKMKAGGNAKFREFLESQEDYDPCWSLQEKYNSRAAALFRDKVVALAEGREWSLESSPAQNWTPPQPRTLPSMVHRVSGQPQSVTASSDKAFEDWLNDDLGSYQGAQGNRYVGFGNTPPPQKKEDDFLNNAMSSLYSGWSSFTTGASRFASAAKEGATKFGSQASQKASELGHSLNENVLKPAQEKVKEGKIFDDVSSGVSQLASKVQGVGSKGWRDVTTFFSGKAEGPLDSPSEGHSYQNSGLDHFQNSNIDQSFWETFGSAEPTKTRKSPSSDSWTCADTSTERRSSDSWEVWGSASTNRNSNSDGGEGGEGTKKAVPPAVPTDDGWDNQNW
UniProt P54886, sequence (P54886 whole entry, looked up): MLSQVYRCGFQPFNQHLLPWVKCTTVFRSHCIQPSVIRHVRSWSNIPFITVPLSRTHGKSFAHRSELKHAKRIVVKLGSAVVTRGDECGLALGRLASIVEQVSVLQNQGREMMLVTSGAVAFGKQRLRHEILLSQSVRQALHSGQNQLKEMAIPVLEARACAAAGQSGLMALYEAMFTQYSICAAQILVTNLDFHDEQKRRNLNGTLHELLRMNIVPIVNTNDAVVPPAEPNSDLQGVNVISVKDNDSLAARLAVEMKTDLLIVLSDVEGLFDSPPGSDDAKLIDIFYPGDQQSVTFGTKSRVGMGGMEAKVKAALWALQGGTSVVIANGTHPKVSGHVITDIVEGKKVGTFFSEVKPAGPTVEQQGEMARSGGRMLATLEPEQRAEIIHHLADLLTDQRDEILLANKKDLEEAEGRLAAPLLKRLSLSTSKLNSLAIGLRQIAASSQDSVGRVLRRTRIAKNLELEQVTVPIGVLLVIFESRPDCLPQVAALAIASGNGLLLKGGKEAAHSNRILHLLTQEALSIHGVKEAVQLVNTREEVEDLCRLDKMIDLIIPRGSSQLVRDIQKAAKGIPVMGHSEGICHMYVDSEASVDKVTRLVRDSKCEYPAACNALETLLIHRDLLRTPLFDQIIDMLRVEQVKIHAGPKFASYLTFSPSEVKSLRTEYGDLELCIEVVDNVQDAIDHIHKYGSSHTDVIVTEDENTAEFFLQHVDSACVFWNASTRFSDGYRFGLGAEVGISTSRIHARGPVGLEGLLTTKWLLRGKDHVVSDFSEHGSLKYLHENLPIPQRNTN
UniProt Q06481, sequence (Q06481 whole entry, looked up): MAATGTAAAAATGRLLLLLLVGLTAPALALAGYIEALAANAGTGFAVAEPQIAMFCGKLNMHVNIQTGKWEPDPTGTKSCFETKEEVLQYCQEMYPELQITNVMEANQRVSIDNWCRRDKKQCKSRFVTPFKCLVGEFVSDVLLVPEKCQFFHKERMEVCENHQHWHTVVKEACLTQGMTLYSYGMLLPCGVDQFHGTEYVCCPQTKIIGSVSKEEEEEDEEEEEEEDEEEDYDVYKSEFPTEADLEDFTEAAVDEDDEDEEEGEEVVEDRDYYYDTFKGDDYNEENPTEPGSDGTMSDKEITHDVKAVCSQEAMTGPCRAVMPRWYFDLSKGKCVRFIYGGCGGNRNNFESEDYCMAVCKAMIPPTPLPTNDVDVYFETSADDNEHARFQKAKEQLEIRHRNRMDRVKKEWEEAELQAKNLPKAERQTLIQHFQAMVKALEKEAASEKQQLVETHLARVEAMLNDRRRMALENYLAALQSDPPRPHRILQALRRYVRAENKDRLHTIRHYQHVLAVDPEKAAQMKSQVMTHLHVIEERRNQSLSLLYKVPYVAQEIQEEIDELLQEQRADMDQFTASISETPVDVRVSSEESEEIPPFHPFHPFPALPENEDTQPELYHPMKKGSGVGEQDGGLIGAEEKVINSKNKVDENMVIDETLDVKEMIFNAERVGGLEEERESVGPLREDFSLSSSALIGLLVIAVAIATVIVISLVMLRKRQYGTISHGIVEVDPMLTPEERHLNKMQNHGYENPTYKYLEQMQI
UniProt Q9Y4P1, sequence (Q9Y4P1 whole entry, looked up): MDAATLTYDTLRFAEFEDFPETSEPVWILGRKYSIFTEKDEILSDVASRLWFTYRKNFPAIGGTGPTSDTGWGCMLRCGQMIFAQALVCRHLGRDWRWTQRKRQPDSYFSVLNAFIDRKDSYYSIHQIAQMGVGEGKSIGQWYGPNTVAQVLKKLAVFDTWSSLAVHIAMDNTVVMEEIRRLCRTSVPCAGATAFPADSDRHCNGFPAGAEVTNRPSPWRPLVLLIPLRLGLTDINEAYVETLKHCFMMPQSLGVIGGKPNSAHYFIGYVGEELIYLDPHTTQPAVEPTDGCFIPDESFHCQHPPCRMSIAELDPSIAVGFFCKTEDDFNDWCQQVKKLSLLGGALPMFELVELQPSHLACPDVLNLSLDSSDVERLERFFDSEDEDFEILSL
UniProt Q9P287, sequence (Q9P287 whole entry, looked up): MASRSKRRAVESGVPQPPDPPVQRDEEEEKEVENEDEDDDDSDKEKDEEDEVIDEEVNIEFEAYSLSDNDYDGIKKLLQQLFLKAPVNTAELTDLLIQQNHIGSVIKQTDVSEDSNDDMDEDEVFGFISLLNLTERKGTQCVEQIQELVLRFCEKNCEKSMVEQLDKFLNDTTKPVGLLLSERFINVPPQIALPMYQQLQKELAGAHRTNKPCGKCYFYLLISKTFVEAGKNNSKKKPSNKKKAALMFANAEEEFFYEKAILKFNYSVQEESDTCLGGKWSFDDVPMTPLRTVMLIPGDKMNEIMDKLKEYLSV
UniProt P08758, sequence (P08758 whole entry, looked up): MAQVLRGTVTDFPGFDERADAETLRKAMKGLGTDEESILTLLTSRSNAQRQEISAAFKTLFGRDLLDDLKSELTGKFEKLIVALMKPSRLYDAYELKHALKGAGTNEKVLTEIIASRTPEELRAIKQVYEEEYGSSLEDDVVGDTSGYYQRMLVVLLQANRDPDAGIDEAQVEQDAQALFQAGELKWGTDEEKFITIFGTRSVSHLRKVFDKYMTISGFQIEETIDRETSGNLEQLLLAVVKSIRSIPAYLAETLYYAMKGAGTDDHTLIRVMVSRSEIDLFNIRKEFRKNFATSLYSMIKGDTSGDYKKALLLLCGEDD

Row | Target | log2 fold change [1] | log2 fold change [2] | log2 fold change [3] | log2 fold change [4] | log2 fold change [5] | log2 fold change [6] | log2 fold change [7] | log2 fold change [8] | log2 fold change [9] | log2 fold change [10] | log2 fold change [11] | log2 fold change [12] | log2 fold change [13] | log2 fold change [14] | log2 fold change [15] | log2 fold change [16] | log2 fold change [17] | log2 fold change [18] | log2 fold change [19] | log2 fold change [20]
1 | ADH5 (UniProt P11766) | 0.04 | 0.03 | 0.011 | -0.025 | -0.025 | -0.014 | -0.066 | -0.025 | -0.006 | 0.002 | -0.002 | -0.053 | 0.008 | -0.037 | -0.039 | 0.011 | -0.007 | 0.058 | -0.03 | 0
2 | ARFGAP1 (UniProt Q8N6T3) | -0.021 | -0.086 | -0.029 | 0.034 | 0.068 | -0.158 | -0.048 | -0.087 | 0.068 | -0.044 | 0.03 | 0.034 | 0.047 | 0.028 | 0.047 | 0 | -0.022 | -0.015 | -0.038 | -0.007
3 | APLP2 (UniProt Q06481) | 0.072 | 0.094 | 0.011 | 0.014 | 0.009 | -0.055 | -0.082 | -0.051 | 0.02 | 0.051 | 0.036 | 0.219 (active) | 0.002 | 0.058 | -0.039 | 0.038 | 0.106 | -0.04 | 0.09 | 0.091
4 | ANXA5 (UniProt P08758) | -0.023 | -0.038 | -0.083 | -0.006 | 0.039 | -0.082 | -0.001 | 0.012 | 0.083 | -0.062 | 0.033 | -0.033 | 0.049 | -0.013 | -0.006 | 0.009 | 0.05 | -0.032 | 0.015 | -0.021
5 | AP2B1 isoform 2 (UniProt P63010) | 0.057 | -0.003 | 0.017 | 0.001 | 0.022 | 0.005 | 0.043 | -0.011 | 0.027 | 0.005 | 0.08 | 0.022 | 0.036 | -0.019 | -0.062 | 0.012 | 0.01 | 0.01 | 0.049 | 0.015
6 | ATG4B isoform 2 (UniProt Q9Y4P1) | -0.186 | -0.297 | -0.19 | 0.02 | 0.027 | -0.263 | -0.02 | 0.004 | -0.003 | -0.04 | -0.003 | -0.142 | 0.048 | -0.045 | -0.009 | -0.058 | 0.005 | -0.082 | -0.157 | -0.311
7 | ALG11 (UniProt Q2TAA5) | 0.047 | 0.013 | -0.064 | -0.023 | -0.018 | -0.021 | -0.015 | -0.021 | 0.073 | -0.082 | -0.018 | -0.038 | 0.036 | -0.051 | -0.075 | -0.003 | 0.206 | 0.026 | 0.005 | 0.032
8 | ARL3 (UniProt P36405) | 0.021 | -0.008 | -0.01 | -0.012 | -0.025 | -0.025 | -0.033 | -0.035 | -0.022 | 0.022 | 0 | -0.017 | -0.006 | -0.062 | -0.076 | -0.007 | -0.018 | 0.047 | -0.03 | 0.031
9 | AFG1L (UniProt Q8WV93) | -0.038 | -0.075 | -0.195 | -0.204 | -0.011 | -0.131 | -0.057 | 0.002 | 0.025 | 0.088 | -0.17 | -0.239 | 0.018 | 0.016 | -0.065 | -0.18 | -0.012 | 0.107 | 0.041 | –
10 | ACSM3 (UniProt Q53FZ2) | 0.031 | 0.018 | -0.021 | 0.009 | 0.053 | -0.148 | 0.142 | -0.09 | 0.021 | -0.064 | 0.134 | -0.056 | 0.009 | -0.017 | -0.033 | 0.101 | -0.034 | 0.028 | -0.025 | 0.198
11 | ACO2 (UniProt Q99798) | 0.005 | -0.017 | -0.107 | -0.021 | 0.016 | -0.083 | -0.034 | 0.021 | 0.027 | -0.037 | -0.101 | -0.081 | 0.015 | -0.086 | -0.016 | 0.036 | 0.008 | 0.071 | -0.018 | 0.041
12 | ABCC5 (UniProt O15440) | 0.107 | -0.028 | 0.007 | 0.002 | -0.02 | 0.019 | 0.116 | -0.003 | -0.039 | 0.026 | -0.026 | 0.001 | -0.02 | 0.017 | -0.026 | 0.053 | 0.089 | -0.05 | 0 | -0.037
13 | BAIAP2 (UniProt Q9UQB8) | 0.009 | -0.016 | -0.017 | 0.036 | -0.103 | -0.097 | 0.014 | -0.017 | 0.006 | -0.022 | 0.014 | -0.029 | -0.016 | -0.003 | 0.008 | -0.131 | -0.026 | -0.024 | 0.036 | 0
14 | ALDH18A1 (UniProt P54886) | -0.038 | -0.178 | 0.063 | -0.027 | -0.065 | -0.122 | 0.001 | -0.281 | 0.098 | -0.047 | -0.024 | -0.01 | 0.045 | -0.233 | -0.09 | 0.215 | -0.18 | 0.067 | -0.652 (active) | -0.101
15 | AGPS (UniProt O00116) | -0.01 | 0.018 | -0.058 | -0.011 | 0.032 | -0.039 | -0.017 | 0.047 | 0.009 | -0.042 | 0.074 | -0.145 | 0.05 | -0.037 | -0.03 | -0.044 | 0.069 | 0.048 | 0.018 | -0.003
16 | BCCIP (UniProt Q9P287) | -0.132 | 0 | 0.065 | -0.045 | -0.013 | 0.072 | 0.165 | 0.02 | 0.076 | -0.049 | -0.022 | 0.06 | 0.031 | -0.048 | -0.086 | 0.033 | 0.036 | -0.024 | 0.01 | -0.024
